Screens deposited in PubChem BioAssay by National Center for Advancing Translational Sciences (NCATS).
Sampled rows, rich in hits. Any-hit rate of the full collection: about 21%.
NS1 inh = qHTS Assay for Inhibitors of Influenza NS1 Protein Function. Potency, µM (top dose mostly 46.1 µM), without a hit: at the highest dose activity, positive = more growth. 0.4% of 270,000 active. AID 2326, 2010; calls by dose curve; also: potency is read from the fitted curve at half-maximal effect; actives are rising curves; nearly all actives have a fitted effect of over 50% in size
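A cell-based growth assay was used: compounds that relieve NS1-induced slow growth of budding yeast raise OD600. Assay medium was yeast nitrogen base with ammonium sulphate and -URA supplement, pH 6.0, with 2% galactose.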
Pf growth 48h = Primary qHTS for delayed death inhibitors of the malarial parasite plastid, 48 hour incubation; Potency, µM (top dose mostly 28.7 µM), for inactives: at the highest dose activity change, negative = inhibition, usual class: inhibitors; P. falciparum luciferase growth in erythrocytes, 48 h; AID 504832, 2011; 5.9% of 310,000 active; also: potency is read from the fitted curve at half-maximal effect; % is scaled to controls: 0 for no effect and ±100 for the full control effect
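Luciferase-expressing P. falciparum in infected erythrocytes (2% hematocrit, 0.1% parasitemia final) in RPMI 1640/0.5% Albumax were exposed to compound for 48 hours at 37 C, 5% CO2; growth read as luminescence.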
Cycloheximide cs = Cycloheximide Counterscreen for Small Molecule Inhibitors of Shiga Toxin. max response, %. 12% of 300,000 active. cell reporter, cycloheximide protein synthesis inhibition counterscreen; in the data active = max response mostly above about 13%, no sharp cut-off; inactive = mostly below about 14%; also: read at 38.3 µM for the half of the compounds with a filed dose; 0% is about no effect
Shiga toxin inh = A qHTS for Small Molecule Inhibitors of Shiga Toxin; Vero cells, Shiga toxin protein synthesis inhibition reporter; inhibition, % at 38.7 µM; 9.2% of 290,000 active; AID 2315, 2010; in the data active = inhibition mostly above about 28%, no sharp cut-off; inactive = mostly below about 43%; also: 0% is about no effect
Pf growth 96h = Primary qHTS for delayed death inhibitors of the malarial parasite plastid, 96 hour incubation; P. falciparum luciferase reporter growth, 96 h; Potency, µM (titrated, usually from 28.7 µM), for inactives: top-dose activity change, negative = inhibition, most hits filed as inhibitors; 6.9% of 320,000 active; also: potency is read from the fitted curve at half-maximal effect; % is scaled to controls: 0 for no effect and ±100 for the full control effect
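P. falciparum expressing integrated firefly luciferase, in erythrocytes at 2% hematocrit, 0.05% parasitemia, incubated with compounds 96 h at 37 C, 5% CO2. Growth inhibition read as loss of luminescence; two-generation exposure targets delayed-death apicoplast inhibitors.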
* = called active by the depositor; u = inconclusive; x = no result shown; + = active, no number; ! = not confirmed by another sample. Unless noted, calls follow the shape of the dose curve; as a rule, active = well fitted inhibition curve with a large enough effect; inconclusive = small, poorly fitted or top-dose-only effect, or another doubt; inactive = no such curve, though single readings can be large or run the other way.

SMILES	NS1 inh	Pf growth 48h	Cycloheximide cs	Shiga toxin inh	Pf growth 96h
Cc1ccc(NC2=Nc3ccccc3CS2)cc1	-3%	94%	38*	30	-46%
CC(C)c1ccc(NC(=O)c2ccc(Br)o2)cc1	3%	112%	40*	50*	-8%
CCCCNc1ncnc2c1cnn2Cc1ccc(Cl)cc1	-34%	-27%	2	-10	u
CCOc1cc(CNc2ncn[nH]2)ccc1OCC(=O)NC(C)(C)C	-1%	-22%	2	-16	44%
CCOC(=O)c1ccc(OCCOc2ccccc2C)cc1	7%	2%	34*	x	u
CCc1ccc(-c2nc(SCC(=O)N3CCOCC3)n[nH]2)cc1	x	86%	11*	29*	84%
CCCNC(=O)Cn1sc2nc(C)cc(C)c2c1=O	3%	-3%	-1	15	-4%
CNC(=O)C1CC(=O)N(CCCc2ccccc2)C(=Nc2ccccc2)S1 (stereo unspecified)	3%	x	0	-6	u
Cc1ccccc1OCCC(=O)OCC(=O)Nc1ccc(C(N)=O)cc1	-3%	44%	-2	-9	43%
Cn1cc(C(=O)NCCN2CCN(c3cccc(Cl)c3)CC2)c2c3ccccc3n(C)c2c1=O	-42%	1µM*	-2	5	u
Cc1ccc(-n2nc3c(=O)n(CCCC(=O)NCc4cccc(F)c4)nc(C)c3c2C)cc1	-2%	10µM*	31	-7	46%
O=C(CN1CCN(C(=O)c2ccco2)CC1)Nc1cccc([N+](=O)[O-])c1	-1%	15%	-4	-21	129%
Cc1ccc(OCC(=O)Nc2ccc(N3CCN(C(=O)c4ccco4)CC3)cc2)cc1C	5%	-16%	-5	22	35%
CC(=O)N(/N=C1\Sc2ccccc2C1=O)c1ccccc1C	-50%	25%	68*	91*	7%
COc1cccc(NC(=O)c2ccc3c(c2)C(=O)N(CC2CCCO2)C3=O)c1 (stereo unspecified)	-9%	24%	30*	40	65%
O=C(COC(=O)c1nc(Cl)c(Cl)c(Cl)c1Cl)NCc1ccccc1	x	-2%	x	x	28%
NC(N)=N/N=C/c1ccc(Br)cc1	x	12µM*	-3	-5	12%
CCOC(=O)N1CCN(c2nc3ccccn3c(=O)c2C=O)CC1	-2%	0.29µM*	1	-8	0.83µM*
CCOC(=O)C(=NCCCN(C)C)NNc1cc(C(F)(F)F)ccc1Cl	x	24%	-3	-4	32%
O=C(Nc1nnc(-c2ccc3c(c2)CCCC3)o1)c1ccc(Cl)cc1Cl	-41%	1%	-1	-2	5%
O=C(C1CCCCC1)N1CCCc2ccccc21	-6%	x	22*	31	17%
CN(CC(=O)Nc1ccccc1C(F)(F)F)C(=O)C1=COCCO1	x	32%	x	x	-16%
CCOC(=O)COc1ccc2c(c1)C(=O)CC(C)(c1cccnc1)O2 (stereo unspecified)	-96%	52%	20	-11	2.1µM*
O=C(c1c[nH]c2ccccc12)C(O)C(c1ccccc1)N1CCOCC1 (stereo unspecified)	-3%	-4%	-1	7	13%
CCC(c1nnnn1Cc1ccco1)N(Cc1ccccc1OC)Cc1cc2cc(C)ccc2[nH]c1=O (stereo unspecified)	-26%	1.5µM*	1	-7	u
SMILES	NS1 inh	Pf growth 48h	Cycloheximide cs	Shiga toxin inh	Pf growth 96h
Cn1c(SCc2ccccc2)nnc1-c1ccc(O)cc1	3%	7%	31*	66*	21%
CCOC(=O)c1ccccc1NC1c2ccccc2C(=O)N1C1CCN(C(=O)OCC)CC1 (stereo unspecified)	-74%	1.7µM*	7	-3	u
CCOc1ccccc1OCC(=O)Nc1nc2ccccc2[nH]1	x	6%	22*	52*	-2%
Cc1ccc(C2=Nc3ccccc3N=C(c3ccc([N+](=O)[O-])cc3)C2)c(O)c1	20%	22%	26*	166*	u
CC[C@@H](C(=O)n1nc(C)cc1C)[C@H](NS(=O)(=O)c1ccc(C)cc1)c1ccccc1	-3%	x	-4	-3	u
CC(C)(C)c1cc(NCCCn2ccnc2)n2ncc(-c3ccc(Cl)cc3)c2n1	-39%	u	58*	87*	u
O=C(CN1C(=O)c2ccccc2C1=O)c1ccc(F)cc1	-4%	116%	26*	49	96%
CCc1ccc(OCC(=O)N/N=C\c2ccco2)c([N+](=O)[O-])c1	0%	22%	16*	+	14%
CC1=[N+]([O-])C(C)(C)C(c2ccc(Br)cc2)=[N+]1[O-]	4%	18%	-1	8	u
C/C(N)=C(/C#N)C(=O)CSc1nc2scc(-c3ccc(F)cc3)c2c(=O)n1C	2%	0%	3	-7	u
COc1cc(NC(C)=O)ccc1NC(=O)c1cc2ccccc2o1	4%	3%	16*	21	12µM*
Cc1ccc(-c2nnc(N3CCOCC3)c3ccccc23)cc1S(=O)(=O)NCC1CCCO1 (stereo unspecified)	-19%	8.3µM*	8	20	-22%
NC(=O)c1ccc(NCC2COc3ccccc3O2)c([N+](=O)[O-])c1 (stereo unspecified)	-2%	57%	33*	29	36%
COc1cc(/C=C2\CCC/C(=C\c3ccc(O)c(OC)c3)C2=O)ccc1O	-1%	9.3µM*	42*	76*	5.4µM*!
